Measured values published in the supplement of paper PMC10849652.
About 7,900 targets were measured; listed, in parts, are those with a hit and a random draw of the rest. About 0.6% of all pairs of compound and target were hits.

Legend:
Test in all cases: log2 fold change, soluble protein after heating vs DMSO (PISA); higher = thermal stabilisation; K562 cells, 10 uM, 30 min; active = over 0.2 and 3.5 SD of the protein, either way, in both replicates (recomputed)
[1] = compound: C1COCCN1CCN2C3=CC=CC=C3N=C2NC(=O)C4=CC(=CC=C4)[N+](=O)[O-] [IRAK-1-4 Inhibitor I]
Summary of the method: (§1)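 Soluble protein was quantified by TMTpro 16plex LC-MS/MS after channel sums were equalised. It was obtained as the supernatant after 21,000xg for 90 min from pooled aliquots of K562 cells (2×10^6 cells/mL, 10 μM compound, 30 min) heated for 3 min across 48°C-58°C and extracted in PBS with 0.5% NP-40 at 4°C. Thermal stability values are relative to control samples and come from duplicates. They are given as log2 fold changes.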

[2] = compound: C=CC(=O)N1CCC[C@@H](n2nc(-c3ccc(Oc4ccccc4)cc3)c3c(N)ncnc32)C1 [ibrutinib]
Summary of the method: as §1

[3] = compound: CC(=O)c1cnc2ccc(-c3cc(Cl)c(O)c(Cl)c3)nc2c1N[C@H]1CC[C@H](CN(C)C)CC1
Summary of the method: as §1

[4] = compound: CC(C)(C)Cn1c(N)nc2ccc(-c3[nH]c(C(C)(C)C)nc3-c3ccc(F)cc3)nc21 [ralimetinib]
Summary of the method: as §1

[5] = compound: CC(C)(O)CC(=O)NCCn1ccc2ncnc(Nc3ccc(Oc4cccc(C(F)(F)F)c4)c(Cl)c3)c21
Summary of the method: as §1

[6] = compound: CC(C)C1=C2N=C(C=C(N2N=C1)NCC3=CC=CC=C3)NCCCCCCN
Summary of the method: as §1

[7] = compound: CC(C)C[C@@H](C=O)NC(=O)[C@H](CC(C)C)NC(=O)[C@H](CC(C)C)NC(=O)OCc1ccccc1
Summary of the method: as §1

[8] = compound: CC(C)N(C[C@H]1O[C@@H](n2cnc3c(N)ncnc32)[C@H](O)[C@@H]1O)[C@H]1C[C@@H](CCc2nc3cc(C(C)(C)C)ccc3[nH]2)C1 [pinometostat]
Summary of the method: as §1

[9] = compound: CC1=C(C(CC(=O)N1)C2=CC=C(C=C2)C(F)(F)F)C(=O)NC3=C(C=C4C(=C3)C=NN4)F
Summary of the method: as §1

[10] = compound: CC1=C(C2=C(C=C1)C(=O)C3=CC=CC=C3N2CCCN)C
Summary of the method: as §1

Measured: log2 fold change

VAMP7 (UniProt P51809)
UniProt P51809, sequence (P51809 whole entry, looked up): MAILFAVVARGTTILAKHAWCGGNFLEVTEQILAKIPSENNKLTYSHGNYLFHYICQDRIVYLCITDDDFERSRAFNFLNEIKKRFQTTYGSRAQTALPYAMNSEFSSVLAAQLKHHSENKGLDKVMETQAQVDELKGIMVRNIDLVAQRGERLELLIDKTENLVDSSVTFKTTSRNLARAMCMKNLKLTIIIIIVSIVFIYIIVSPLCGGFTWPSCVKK
inactive: [1] 0.018 | [2] -0.048 | [3] -0.041 | [4] -0.022 | [5] -0.006 | [6] -0.169 | [7] -0.001 | [8] -0.027 | [9] -0.011 | [10] 0.025

WDR18 (UniProt Q9BV38)
UniProt Q9BV38, sequence (Q9BV38 whole entry, looked up): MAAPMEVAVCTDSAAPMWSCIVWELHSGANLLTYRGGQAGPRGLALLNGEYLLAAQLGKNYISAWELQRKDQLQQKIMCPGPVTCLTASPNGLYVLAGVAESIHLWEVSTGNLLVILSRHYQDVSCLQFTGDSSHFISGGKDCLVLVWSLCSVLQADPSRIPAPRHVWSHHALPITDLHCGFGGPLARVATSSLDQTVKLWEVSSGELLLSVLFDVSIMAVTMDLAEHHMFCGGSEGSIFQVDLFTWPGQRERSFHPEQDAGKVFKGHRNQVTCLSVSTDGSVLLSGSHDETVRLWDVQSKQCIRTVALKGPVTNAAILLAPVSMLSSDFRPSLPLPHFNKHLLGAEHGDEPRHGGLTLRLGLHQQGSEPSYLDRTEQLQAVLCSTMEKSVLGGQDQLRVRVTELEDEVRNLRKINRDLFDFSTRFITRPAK
active: [10] -0.962
inactive: [1] -0.005 | [2] -0.03 | [3] -0.007 | [4] 0.064 | [5] 0.025 | [6] 0.008 | [7] -0.102 | [8] 0.028 | [9] 0.011

WDR4 (UniProt P57081)
UniProt P57081, sequence (P57081 whole entry, looked up): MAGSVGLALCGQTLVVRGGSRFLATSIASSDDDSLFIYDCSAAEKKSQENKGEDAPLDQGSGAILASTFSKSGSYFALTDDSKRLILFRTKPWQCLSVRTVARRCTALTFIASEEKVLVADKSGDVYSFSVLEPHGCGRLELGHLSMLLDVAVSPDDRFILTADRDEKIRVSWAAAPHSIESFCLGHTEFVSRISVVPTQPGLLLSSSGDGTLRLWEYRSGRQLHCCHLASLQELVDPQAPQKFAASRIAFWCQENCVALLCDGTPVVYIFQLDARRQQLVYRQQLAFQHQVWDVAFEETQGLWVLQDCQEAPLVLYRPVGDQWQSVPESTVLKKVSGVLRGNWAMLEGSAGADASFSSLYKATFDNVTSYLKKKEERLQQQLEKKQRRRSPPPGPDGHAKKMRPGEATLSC
inactive: [1] 0.024 | [2] -0.052 | [3] 0.022 | [4] -0.033 | [5] -0.003 | [6] -0.005 | [7] -0.072 | [8] -0.017 | [9] 0.019 | [10] 0.028

UQCR10 (UniProt Q9UDW1)
UniProt Q9UDW1, sequence (Q9UDW1 whole entry, looked up): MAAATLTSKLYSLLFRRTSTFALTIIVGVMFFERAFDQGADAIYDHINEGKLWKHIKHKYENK
inactive: [1] 0.036 | [2] 0.019 | [3] -0.077 | [4] -0.05 | [5] -0.056 | [6] 0.031 | [7] -0.127 | [8] -0.016 | [9] -0.008 | [10] 0.057

VPS8 (UniProt Q8N3P4)
inactive: [1] -0.085 | [2] -0.117 | [3] -0.004 | [4] 0.088 | [5] -0.079 | [6] -0.254 | [7] 0.052 | [8] 0.039 | [9] 0.026 | [10] 0.015

TMEM70 (UniProt Q9BUB7)
inactive: [1] 0.07 | [2] 0.068 | [3] -0.034 | [4] -0.044 | [5] -0.095 | [6] 0.13 | [7] 0.028 | [8] 0.019 | [9] -0.034 | [10] 0.086

TSEN2 (UniProt Q8NCE0)
inactive: [1] 0.073 | [2] -0.022 | [3] -0.116 | [4] -0.034 | [5] -0.127 | [6] 0.033 | [7] -0.001 | [8] 0.004 | [9] 0.055 | [10] 0.027

TOMM20 (UniProt Q15388)
inactive: [1] 0.006 | [2] 0 | [3] 0.003 | [4] -0.017 | [5] 0.118 | [7] 0.047 | [8] 0.022 | [9] -0.021 | [10] 0.018
active: [6] -0.343

UBE4A isoform 2 (UniProt Q14139)
inactive: [1] -0.114 | [2] -0.125 | [3] -0.017 | [4] 0.02 | [5] -0.032 | [7] 0.096 | [8] 0.093 | [9] 0.098 | [10] 0.041
active: [6] -0.376

TTC38 (UniProt Q5R3I4)
UniProt Q5R3I4, sequence (Q5R3I4 whole entry, looked up): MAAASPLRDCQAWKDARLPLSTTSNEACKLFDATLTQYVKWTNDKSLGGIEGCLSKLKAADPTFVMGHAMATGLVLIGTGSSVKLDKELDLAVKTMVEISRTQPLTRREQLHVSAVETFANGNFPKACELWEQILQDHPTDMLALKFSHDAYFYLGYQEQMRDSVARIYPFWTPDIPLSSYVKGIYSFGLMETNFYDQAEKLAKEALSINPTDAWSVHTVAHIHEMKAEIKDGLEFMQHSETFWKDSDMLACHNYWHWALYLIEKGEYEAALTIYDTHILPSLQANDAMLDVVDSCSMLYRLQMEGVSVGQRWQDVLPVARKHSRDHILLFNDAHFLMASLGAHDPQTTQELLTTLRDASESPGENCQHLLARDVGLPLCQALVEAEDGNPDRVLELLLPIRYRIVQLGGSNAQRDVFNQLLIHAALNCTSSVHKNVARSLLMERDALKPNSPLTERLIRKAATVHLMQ
active: [10] 0.801
inactive: [1] 0.129 | [2] -0.048 | [3] 0.023 | [4] 0.017 | [5] -0.204 | [6] -0.06 | [7] -0.195 | [8] 0.027 | [9] -0.081

TSG101 (UniProt Q99816)
UniProt Q99816, sequence (Q99816 whole entry, looked up): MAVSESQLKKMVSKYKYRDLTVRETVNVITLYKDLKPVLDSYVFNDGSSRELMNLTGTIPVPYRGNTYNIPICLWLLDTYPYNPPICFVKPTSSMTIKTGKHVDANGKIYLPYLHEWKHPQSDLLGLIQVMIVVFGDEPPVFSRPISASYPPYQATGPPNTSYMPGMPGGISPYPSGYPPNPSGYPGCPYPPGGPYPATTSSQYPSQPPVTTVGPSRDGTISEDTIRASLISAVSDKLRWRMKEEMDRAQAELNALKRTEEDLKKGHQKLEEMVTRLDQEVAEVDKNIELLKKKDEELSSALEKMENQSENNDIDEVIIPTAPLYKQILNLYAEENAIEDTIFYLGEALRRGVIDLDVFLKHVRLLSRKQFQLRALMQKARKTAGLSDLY
inactive: [1] 0.05 | [2] 0.004 | [3] -0.017 | [4] -0.005 | [5] -0.025 | [6] -0.146 | [7] 0.031 | [8] -0.003 | [9] 0.001 | [10] -0.012

TMEM173 (UniProt Q86WV6)
UniProt Q86WV6, sequence (Q86WV6 whole entry, looked up): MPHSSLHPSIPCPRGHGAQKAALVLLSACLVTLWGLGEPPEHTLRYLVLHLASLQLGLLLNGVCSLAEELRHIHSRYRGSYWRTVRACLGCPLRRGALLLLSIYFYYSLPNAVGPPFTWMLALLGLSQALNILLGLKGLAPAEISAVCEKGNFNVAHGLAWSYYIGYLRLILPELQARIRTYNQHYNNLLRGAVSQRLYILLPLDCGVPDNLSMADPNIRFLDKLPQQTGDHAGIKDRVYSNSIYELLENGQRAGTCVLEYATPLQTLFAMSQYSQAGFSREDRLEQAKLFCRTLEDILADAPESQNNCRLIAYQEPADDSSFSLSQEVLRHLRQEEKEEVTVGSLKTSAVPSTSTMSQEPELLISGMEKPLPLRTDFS
inactive: [1] 0.018 | [2] -0.105 | [3] 0.009 | [4] 0.067 | [5] -0.047 | [6] -0.006 | [7] 0.005 | [8] 0.012 | [9] 0.009 | [10] 0.088

TOM1L1 (UniProt O75674)
inactive: [1] 0.006 | [2] -0.001 | [3] -0.014 | [4] -0.047 | [5] -0.013 | [6] 0.019 | [7] 0.028 | [8] -0.023 | [9] 0.006 | [10] -0.019

VPS16 (UniProt Q9H269)
UniProt Q9H269, sequence (Q9H269 whole entry, looked up): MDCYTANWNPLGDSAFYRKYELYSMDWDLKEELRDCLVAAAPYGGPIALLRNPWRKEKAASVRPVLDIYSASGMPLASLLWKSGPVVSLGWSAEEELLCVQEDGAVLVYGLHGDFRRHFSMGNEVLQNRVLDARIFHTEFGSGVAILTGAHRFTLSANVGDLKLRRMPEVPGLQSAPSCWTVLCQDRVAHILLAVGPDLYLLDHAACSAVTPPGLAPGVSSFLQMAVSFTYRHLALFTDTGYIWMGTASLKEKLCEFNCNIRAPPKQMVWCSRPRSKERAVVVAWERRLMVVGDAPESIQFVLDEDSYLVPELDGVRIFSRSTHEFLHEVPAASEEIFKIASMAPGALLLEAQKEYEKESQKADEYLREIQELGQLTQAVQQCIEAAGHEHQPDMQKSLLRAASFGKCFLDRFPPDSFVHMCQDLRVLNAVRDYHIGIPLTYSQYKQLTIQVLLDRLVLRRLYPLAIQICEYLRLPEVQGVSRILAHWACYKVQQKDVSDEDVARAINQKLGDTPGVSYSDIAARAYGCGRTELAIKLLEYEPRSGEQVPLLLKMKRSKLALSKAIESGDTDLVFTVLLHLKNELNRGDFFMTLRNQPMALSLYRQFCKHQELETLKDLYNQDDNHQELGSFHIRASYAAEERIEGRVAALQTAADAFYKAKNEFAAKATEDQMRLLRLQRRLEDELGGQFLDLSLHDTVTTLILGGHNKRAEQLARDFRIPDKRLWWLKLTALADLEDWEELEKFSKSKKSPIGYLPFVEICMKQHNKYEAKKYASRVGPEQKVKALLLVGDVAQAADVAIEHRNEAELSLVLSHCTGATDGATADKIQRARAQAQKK
inactive: [1] 0.028 | [2] -0.073 | [3] -0.02 | [4] 0.043 | [5] -0.154 | [6] -0.29 | [7] -0.035 | [8] 0.1 | [9] 0.006 | [10] 0.061

TNPO2 (UniProt O14787)
inactive: [1] -0.088 | [2] -0.023 | [3] -0.051 | [4] 0.027 | [5] -0.138 | [7] -0.042 | [8] 0.012 | [9] 0.023 | [10] -0.171
active: [6] -0.339

UBE4B isoform 4 (UniProt O95155)
inactive: [1] 0.008 | [2] -0.031 | [3] 0.006 | [4] 0.057 | [5] -0.117 | [6] -0.041 | [7] 0.047 | [8] 0 | [9] 0.004 | [10] -0.005

USP9X (UniProt Q93008)
inactive: [1] -0.006 | [2] -0.041 | [3] -0.011 | [4] 0.02 | [5] -0.117 | [6] -0.177 | [7] 0.01 | [8] 0.042 | [9] 0.002 | [10] 0.038

TRMT61A (UniProt Q96FX7)
UniProt Q96FX7, sequence (Q96FX7 whole entry, looked up): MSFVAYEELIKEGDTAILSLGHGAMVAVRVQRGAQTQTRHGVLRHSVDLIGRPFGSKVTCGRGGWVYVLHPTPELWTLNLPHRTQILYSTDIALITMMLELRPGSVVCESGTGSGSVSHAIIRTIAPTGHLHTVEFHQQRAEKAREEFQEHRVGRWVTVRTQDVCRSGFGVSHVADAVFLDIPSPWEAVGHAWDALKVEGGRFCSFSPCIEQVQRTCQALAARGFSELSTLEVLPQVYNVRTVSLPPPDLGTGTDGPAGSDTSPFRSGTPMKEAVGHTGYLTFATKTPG
inactive: [1] 0.07 | [2] 0.14 | [3] -0.002 | [4] 0.06 | [5] 0.109 | [6] -0.099 | [7] 0.086 | [8] 0.188 | [9] -0.034 | [10] -0.401

TRMT10C (UniProt Q7L0Y3)
inactive: [1] 0.029 | [2] 0.011 | [3] -0.07 | [4] -0.06 | [5] -0.055 | [6] 0.012 | [7] 0.005 | [8] -0.021 | [9] 0.016 | [10] 0.014

WDR41 (UniProt Q9HAD4)
inactive: [1] -0.024 | [2] -0.022 | [3] -0.023 | [4] -0.036 | [5] -0.077 | [7] -0.026 | [8] 0.012 | [9] 0.127 | [10] -0.001
active: [6] -0.271

TPR (UniProt P12270)
inactive: [1] 0.03 | [2] -0.048 | [3] 0.247 | [4] 0.058 | [5] 0.121 | [6] 0.091 | [7] 0.024 | [8] -0.001 | [9] -0.045 | [10] -0.122

VPS50 (UniProt Q96JG6)
inactive: [1] -0.046 | [2] -0.009 | [3] -0.003 | [4] 0.12 | [5] -0.138 | [6] -0.099 | [7] 0.053 | [8] -0.014 | [9] 0.025 | [10] 0.023

WASHC2A (UniProt Q641Q2)
active: [6] -0.266
inactive: [1] -0.002 | [2] -0.013 | [3] 0.054 | [4] 0.013 | [5] 0.047 | [7] 0.025 | [8] 0.033 | [9] -0.004 | [10] -0.044

TMEM214 (UniProt Q6NUQ4)
inactive: [1] -0.076 | [2] -0.063 | [3] 0.028 | [4] -0.03 | [5] 0.019 | [6] 0.066 | [7] 0.044 | [8] 0.073 | [9] 0.014 | [10] 0.074

TMEM161A (UniProt Q9NX61)
UniProt Q9NX61, sequence (Q9NX61 whole entry, looked up): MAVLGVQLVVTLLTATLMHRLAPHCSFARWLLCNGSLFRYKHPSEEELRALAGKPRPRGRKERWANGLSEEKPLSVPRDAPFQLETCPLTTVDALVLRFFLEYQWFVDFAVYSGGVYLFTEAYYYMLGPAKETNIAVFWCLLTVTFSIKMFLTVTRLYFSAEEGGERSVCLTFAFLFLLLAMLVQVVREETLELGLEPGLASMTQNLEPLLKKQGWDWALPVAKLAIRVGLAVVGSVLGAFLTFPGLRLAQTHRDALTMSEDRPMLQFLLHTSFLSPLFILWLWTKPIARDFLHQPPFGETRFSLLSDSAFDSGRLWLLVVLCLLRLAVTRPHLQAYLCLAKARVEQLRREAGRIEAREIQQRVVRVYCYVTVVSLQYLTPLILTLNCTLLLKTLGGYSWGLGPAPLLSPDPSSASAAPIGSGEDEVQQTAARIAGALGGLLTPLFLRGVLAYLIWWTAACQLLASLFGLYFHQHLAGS
inactive: [1] 0.03 | [2] -0.015 | [3] 0.045 | [4] -0.059 | [5] -0.17 | [7] -0.045 | [8] 0.121 | [9] -0.076 | [10] 0.071
active: [6] -0.395

VPS33A (UniProt Q96AX1)
active: [6] -0.299
inactive: [1] -0.017 | [2] -0.021 | [3] -0.001 | [4] 0.048 | [5] -0.065 | [7] 0.054 | [8] 0.099 | [9] 0.035 | [10] 0.005

TPM2 (UniProt P07951)
UniProt P07951, sequence (P07951 whole entry, looked up): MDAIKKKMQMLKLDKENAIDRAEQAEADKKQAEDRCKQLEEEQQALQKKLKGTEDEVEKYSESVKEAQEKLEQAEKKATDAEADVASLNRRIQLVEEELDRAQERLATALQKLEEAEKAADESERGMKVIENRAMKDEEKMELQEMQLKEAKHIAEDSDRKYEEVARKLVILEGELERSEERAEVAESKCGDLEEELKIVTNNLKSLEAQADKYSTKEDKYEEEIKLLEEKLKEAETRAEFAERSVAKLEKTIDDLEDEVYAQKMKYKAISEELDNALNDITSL
inactive: [1] 0.013 | [2] -0.018 | [3] 0.027 | [4] 0.059 | [5] -0.053 | [6] 0.037 | [7] -0.163 | [8] -0.1 | [9] 0.079 | [10] -0.103

TXN2 (UniProt Q99757)
UniProt Q99757, sequence (Q99757 whole entry, looked up): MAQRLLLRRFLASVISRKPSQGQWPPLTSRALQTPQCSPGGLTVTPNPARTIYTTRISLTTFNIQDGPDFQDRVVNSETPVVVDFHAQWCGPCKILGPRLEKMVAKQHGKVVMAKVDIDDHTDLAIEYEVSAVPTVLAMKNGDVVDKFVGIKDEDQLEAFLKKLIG
inactive: [1] 0.081 | [2] 0.021 | [3] 0.072 | [4] -0.093 | [5] 0.079 | [6] 0.086 | [7] -0.029 | [8] -0.048 | [9] 0.086 | [10] 0.041

XPO5 (UniProt Q9HAV4)
inactive: [1] -0.004 | [2] -0.027 | [3] 0.032 | [4] 0.001 | [5] -0.141 | [6] -0.21 | [7] -0.021 | [8] -0.01 | [9] 0
active: [10] -0.204

USP14 (UniProt P54578)
UniProt P54578, sequence (P54578 whole entry, looked up): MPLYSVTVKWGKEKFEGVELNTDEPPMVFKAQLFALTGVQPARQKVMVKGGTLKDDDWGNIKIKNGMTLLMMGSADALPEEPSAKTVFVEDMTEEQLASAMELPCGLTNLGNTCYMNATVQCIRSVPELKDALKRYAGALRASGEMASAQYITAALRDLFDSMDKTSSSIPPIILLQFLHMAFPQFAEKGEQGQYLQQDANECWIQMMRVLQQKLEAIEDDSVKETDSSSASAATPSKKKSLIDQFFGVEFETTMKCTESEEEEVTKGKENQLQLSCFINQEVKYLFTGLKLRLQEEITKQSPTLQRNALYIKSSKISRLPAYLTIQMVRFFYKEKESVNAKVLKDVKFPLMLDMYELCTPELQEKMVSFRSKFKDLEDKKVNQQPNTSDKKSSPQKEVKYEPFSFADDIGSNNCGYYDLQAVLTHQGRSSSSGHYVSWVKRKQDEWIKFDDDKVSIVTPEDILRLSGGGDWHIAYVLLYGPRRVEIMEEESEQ
inactive: [1] -0.013 | [2] -0.045 | [3] -0.004 | [4] 0.021 | [5] -0.028 | [6] -0.068 | [7] 0.044 | [8] -0.031 | [9] 0 | [10] 0.014
